Holding throughout (assay): yeast three-hybrid, YBZ-1, SC-Leu-His + 0.5 mM 3-AT, 4 days
What all share (conditions): tags: N-Gal4 AD-HA kept; label: inside an RPR1-promoter hybrid RNA with tandem MS2 sites; ssRNA

In one assay the target is PUM1 PUF domain R8-RCK (Homo sapiens, UniProt Q14671 828-1176, N1122R;Y1123C;Q1126K). The method, boiled down:
(§1)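 Sequencing with Illumina followed PCR amplification of the repeat regions from transformants grown four days on SC-Leu (input) or SC-Leu-His + 0.5 mM 3-AT (selection). The transformants were strain YBZ-1 with a LexA–MS2 coat fusion and a HIS3 reporter, carrying Pumilio-1 PUF domain libraries and matching RNA elements. The interaction score is the log change in variant frequency from input to selection, computed in log2 with a pseudocount of 1 for absent variants.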

The target of a further assay is PUM1 PUF domain R4-SHF (Homo sapiens, UniProt Q14671 828-1176, N971S;Q975F). The method, boiled down:
as §1

The target of the next assay is PUM1 PUF domain R4-AFP (Homo sapiens, UniProt Q14671 828-1176, N971A;H972F;Q975P). The method, boiled down:
as §1

For the next assay, the target named is PUM1 PUF domain R4-VNA (Homo sapiens, UniProt Q14671 828-1176, N971V;H972N;Q975A). The method, boiled down:
as §1

Another assay deals with PUM1 PUF domain R5-PRL (Homo sapiens, UniProt Q14671 828-1176, C1007P;Q1011L). In a few lines: as §1
The target of the next assay is PUM1 PUF domain R5-SNN (Homo sapiens, UniProt Q14671 828-1176, C1007S;R1008N;Q1011N). In a few lines: as §1
A further assay addresses PUM1 PUF domain R5-QNG (Homo sapiens, UniProt Q14671 828-1176, C1007Q;R1008N;Q1011G). The method, boiled down: as §1
Another assay deals with PUM1 PUF domain R5-KQT (Homo sapiens, UniProt Q14671 828-1176, C1007K;R1008Q;Q1011T). In a few lines: as §1
For another assay, the target named is T1, PUM1 PUF domain R6-SWE (Homo sapiens, UniProt Q14671 828-1176, N1043S;Y1044W;Q1047E).
T1 sequence: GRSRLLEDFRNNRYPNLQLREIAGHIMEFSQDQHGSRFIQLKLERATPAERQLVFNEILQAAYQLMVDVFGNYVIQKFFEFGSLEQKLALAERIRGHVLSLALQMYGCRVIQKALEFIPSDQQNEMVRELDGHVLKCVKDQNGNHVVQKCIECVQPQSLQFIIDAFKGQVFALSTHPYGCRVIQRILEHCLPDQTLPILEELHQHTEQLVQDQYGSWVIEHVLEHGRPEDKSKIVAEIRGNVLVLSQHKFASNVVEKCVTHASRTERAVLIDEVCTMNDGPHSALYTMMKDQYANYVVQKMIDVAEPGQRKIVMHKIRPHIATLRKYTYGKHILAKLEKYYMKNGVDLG
In a few lines:
as §1

A further assay concerns the target PUM1 PUF domain R1-SRR (Homo sapiens, UniProt Q14671 828-1176, Q867R). The method, boiled down: as §1
Another assay has as its target PUM1 PUF domain R1-GVR (Homo sapiens, UniProt Q14671 828-1176, S863G;R864V;Q867R). In a few lines:
as §1

For a further assay, the target named is PUM1 PUF domain R5-RKT (Homo sapiens, UniProt Q14671 828-1176, C1007R;R1008K;Q1011T). In a few lines: as §1
The target in the next assay is PUM1 PUF domain R5-RNC (Homo sapiens, UniProt Q14671 828-1176, C1007R;R1008N;Q1011C). The method, boiled down:
as §1

PUM1 PUF domain R5-KQT, sequence (Q14671 828-1176 C1007K/R1008Q/Q1011T): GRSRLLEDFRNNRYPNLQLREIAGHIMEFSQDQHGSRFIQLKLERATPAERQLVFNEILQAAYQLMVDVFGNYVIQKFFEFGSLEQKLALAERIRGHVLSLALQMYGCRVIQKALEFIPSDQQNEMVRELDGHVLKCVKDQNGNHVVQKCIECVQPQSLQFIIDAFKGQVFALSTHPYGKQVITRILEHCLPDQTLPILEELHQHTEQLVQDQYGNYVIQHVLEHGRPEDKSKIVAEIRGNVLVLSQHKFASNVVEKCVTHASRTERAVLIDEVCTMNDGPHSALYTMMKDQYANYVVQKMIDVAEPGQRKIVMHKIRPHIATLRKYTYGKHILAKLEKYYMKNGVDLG
PUM1 PUF domain R4-AFP, sequence (Q14671 828-1176 N971A/H972F/Q975P): as the sequence (Q14671 828-1176 C1007K/R1008Q/Q1011T) above, with N144A, H145F, Q148P, K180C, Q181R, T184Q counted along it

In the case of “GGCUAGAACUAGUGGAUCCCCCGGCGCCCGGCGGCUCGAGCCCGGGUAAGCGUAAAUAGUCUGCAUGCCGCCGGGCGCCAUGCCUGCAGGUCGACUCUAGAAAACAUG”, the binding signal with PUM1 PUF domain R8-RCK was 2.23 log2 enrichment (interaction score).
Consider “GGCUAGAACUAGUGGAUCCCCCGGCGCCCGGCGGCUCGAGCCCGGGUAAGUGUACAUAGUCUGCAUGCCGCCGGGCGCCAUGCCUGCAGGUCGACUCUAGAAAACAUG”, for which the binding signal with PUM1 PUF domain R4-SHF is 5.41 log2 enrichment (interaction score); with PUM1 PUF domain R4-AFP, 6.13 log2 enrichment (interaction score); with PUM1 PUF domain R4-VNA, 1.65 log2 enrichment (interaction score).
As to “GGCUAGAACUAGUGGAUCCCCCGGCGCCCGGCGGCUCGAGCCCGGGUAAGUGUUAAUAGUCUGCAUGCCGCCGGGCGCCAUGCCUGCAGGUCGACUCUAGAAAACAUG”, the binding signal was 4.51 log2 enrichment (interaction score) in the assay with PUM1 PUF domain R5-PRL, 4.07 log2 enrichment (interaction score) with PUM1 PUF domain R5-SNN, 2.88 log2 enrichment (interaction score) with PUM1 PUF domain R5-QNG and 2.84 log2 enrichment (interaction score) with PUM1 PUF domain R5-KQT.
Take “GGCUAGAACUAGUGGAUCCCCCGGCGCCCGGCGGCUCGAGCCCGGGUAAGUGGAAAUAGUCUGCAUGCCGCCGGGCGCCAUGCCUGCAGGUCGACUCUAGAAAACAUG”: the binding signal in the assay with PUM1 PUF domain R6-SWE was 4.47 log2 enrichment (interaction score).
Consider “GGCUAGAACUAGUGGAUCCCCCGGCGCCCGGCGGCUCGAGCCCGGGUAAGUGUAAAUCGUCUGCAUGCCGCCGGGCGCCAUGCCUGCAGGUCGACUCUAGAAAACAUG”, for which the binding signal was 3.51 log2 enrichment (interaction score) in the assay with PUM1 PUF domain R1-SRR and 3.35 log2 enrichment (interaction score) with PUM1 PUF domain R1-GVR.
On to “GGCUAGAACUAGUGGAUCCCCCGGCGCCCGGCGGCUCGAGCCCGGGUAAGUGUCAAUAGUCUGCAUGCCGCCGGGCGCCAUGCCUGCAGGUCGACUCUAGAAAACAUG”, for which the binding signal with PUM1 PUF domain R5-PRL was 0.34 log2 enrichment (interaction score); with PUM1 PUF domain R5-RKT it was 2.84 log2 enrichment (interaction score); with PUM1 PUF domain R5-RNC, 3.93 log2 enrichment (interaction score); with PUM1 PUF domain R5-KQT it was 4.51 log2 enrichment (interaction score).

(Values after paper PMC8384837, “Expanding the binding specificity for RNA recognition by a PUF domain”.)
